High-throughput results: PubChem, several laboratories
Only some compounds are listed: those with a hit (about 27% of all), similar ones and a draw of the others.
CYP2C9 activ = human CYP2C9 activators, primary screen, biochemical, luminescence; recombinant CYP2C9, luciferin-H conversion; hits give high values; factor 1 = untreated enzyme, 0 = blocked; activation factor at 5 µM; actives 1.4% (n = 96,000); AID 1024, 2008;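 active = activation factor of 2 or more for CYP2C9 at a 5 µM dose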;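 note: 0 = sulfaphenazole-blocked wells and 1 = vehicle-only wells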
CYP2C19 inhib = blockers of cytochrome P450 2C19 activity – biochemical, luminescence, ADME assay, primary screen | inhibition, % at 5 µM | AID 778, 2007 | actives 21% (n = 96,000) | CYP2C19 Supersomes, luciferin-H EGE luminescence, 30 min | P33261;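 active = CYP2C19 inhibition above a set limit at 5 µM in the primary screen, cut at about 50% in these data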;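 note: plate controls were negative control wells for no effect and 2.5 mM tranylcypromine positive control for full effect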
CYP2C9 inhib = blockers of cytochrome P450 2C9 activity – biochemical, luminescence, ADME assay, primary screen; P11712; CYP2C9 Supersomes, luciferin-H conversion; inhibition, % at 5 µM; actives 20% (n = 96,000); AID 777, 2007;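 active = blocking of liver enzyme CYP2C9 beyond about 50% at 5 µM, limit read from the data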
sEH inhibitor = soluble epoxide hydrolase inhibitors, primary screen, biochemical, human sEH | AID 707, 2007 | recombinant human sEH enzymatic activity assay | inhibition, % at 2 µM | actives 0.34% (n = 91,000) | Bifunctional epoxide hydrolase 2 (Homo sapiens), P34913; in the data active = inhibition above about 80%
Target sequence (P34913 whole entry, looked up): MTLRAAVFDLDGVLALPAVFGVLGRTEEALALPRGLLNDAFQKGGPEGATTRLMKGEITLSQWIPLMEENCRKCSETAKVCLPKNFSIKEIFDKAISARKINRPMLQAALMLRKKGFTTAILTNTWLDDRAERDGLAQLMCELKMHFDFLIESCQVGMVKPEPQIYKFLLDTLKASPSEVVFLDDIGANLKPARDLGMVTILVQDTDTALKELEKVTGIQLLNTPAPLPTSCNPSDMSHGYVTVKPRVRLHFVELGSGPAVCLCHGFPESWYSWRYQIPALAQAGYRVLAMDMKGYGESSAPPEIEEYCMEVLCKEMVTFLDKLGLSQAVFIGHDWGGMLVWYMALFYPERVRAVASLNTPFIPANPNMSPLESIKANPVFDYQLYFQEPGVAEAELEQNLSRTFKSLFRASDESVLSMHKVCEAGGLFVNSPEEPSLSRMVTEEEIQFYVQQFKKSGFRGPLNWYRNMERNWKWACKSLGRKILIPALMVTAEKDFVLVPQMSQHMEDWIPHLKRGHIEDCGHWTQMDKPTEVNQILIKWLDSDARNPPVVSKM
sEH act = soluble epoxide hydrolase activators, primary screen, biochemical, human sEH; Bifunctional epoxide hydrolase 2 (Homo sapiens), P34913; actives 0.04% (n = 91,000); purified human sEH enzymatic activity, activator screen; activation, % at 2 µM; in the data active = activation above about 37%
CYP2C19 activ = human CYP2C19 activators, primary screen, biochemical, luminescence. 96,000 tested, under 10 active. activation factor at 5 µM. recombinant CYP2C19, luciferin-H EGE luminescence; hits give high values; 0 = fully inhibited enzyme, 1 = untreated enzyme. Cytochrome P450 2C19 (Homo sapiens), P33261;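 active = activation factor of at least 2 at 5 µM in the primary screen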;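 note: 0 = wells with 2.5 mM tranylcypromine and 1 = vehicle-only wells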
An asterisk follows results filed as active; / = no result given.

SMILES	CYP2C9 activ	CYP2C19 inhib	CYP2C9 inhib	sEH inhibitor	sEH act	CYP2C19 activ
CCCOC(=O)C1=C(C)NC2=C(C(=O)CCC2)C1c1cccc(OC)c1OC (configuration not stated)	0.8	78*	20	2	-1	0.2
CC1=C(c2ccc(C)cc2)S(=O)(=O)N(CC(=O)O)C1=O	0.2	-7	82*	/	/	1.1
CC1=C(C)SC(=C(C#N)c2nnc(N3CCOCC3)n2-c2ccccc2)S1	1.2	-17	-20	/	/	1.2
c1ccc(Cc2nnc3sc(-c4cccnc4)nn23)cc1	0.4	98*	64*	-9	9	0
COc1ccc(C)cc1NC(=O)CSc1nnc(-c2ccco2)n1N	1.2	-6	-17	0	0	1.1
Cc1cc(N2CCOCC2)nc(NCc2ccccc2)n1	1	74*	-2	5	-6	0.3
COc1cccc(-c2cc(C(F)(F)F)nc(N3CCN(c4ccccc4)CC3)n2)c1	0.7	7	28	3	-3	0.9
CC(Nc1ccc(Br)cn1)c1cc(Cl)ccc1O (configuration not stated)	0.1	82*	86*	0	3	0.2
COc1ccc(-n2c(SC)nnc2-c2c[nH]c3ccccc23)cc1	0.9	-3	8	/	/	1
COc1ccc(CCNC(=O)C(C)OC(=O)c2ccco2)cc1OC (configuration not stated)	0.6	34	40	-9	7	0.7
COc1cc(NS(C)(=O)=O)c(OC)cc1NC(=O)c1ccccc1	2.5*	-9	-145	2	0	1.1
COc1ccc(NC(=O)C2CCN(C(=O)c3cccs3)CC2)cc1	1.2	-6	-20	10	-8	1.1
N/C(Cc1ccc(Cl)cc1)=N\OC(=O)c1cccc2ccccc12	2*	12	-103	-4	4	0.9
CN=Cc1c(NC)nc2c(C)cccn2c1=O	1	-5	-3	1	2	1
O=C1c2ccsc2SCCN1Cc1c(Cl)cccc1Cl	0.1	97*	89*	-13	11	0
c1ccc(Cn2nnnc2C(c2ccccn2)N2CCOCC2)cc1 (configuration not stated)	1	6	-2	0	-5	0.9
Cc1c(NC(=O)/C=C/c2cn(-c3ccccc3)nc2-c2ccccc2)c(=O)n(-c2ccccc2)n1C	0.6	13	37	-13	15	0.9
CC1CCCCN1C(=O)Cn1c(=O)oc2ccccc21 (configuration not stated)	/	/	/	-15	17	/
CC(Nc1cc(N2CCN(C(=O)C(C)(C)C)CC2)ccc1[N+](=O)[O-])c1ccccc1 (configuration not stated)	0.5	56*	50*	18	-15	0.4
Cc1ccc(CN(c2ccc(C(=O)Nc3cccnc3)cc2)S(C)(=O)=O)cc1	0.3	91*	74*	1	1	0.1
COc1cccc(CNC(=O)C2CCN(S(=O)(=O)c3cnc[nH]3)CC2)c1	0.2	29	76*	/	/	0.7
O=C(CN(C(=O)CCC(=O)Nc1nccs1)c1ccc(F)c(Cl)c1)NCc1ccco1	0.7	76*	27	/	/	0.2
Cn1c(SCC(=O)NCc2ccc3c(c2)OCO3)nnc1-c1cccs1	0.4	0	65*	/	/	1
N#Cc1c(N)c(C(=O)c2ccccc2)n2c1CCC2	1.1	51*	-15	-12	9	0.5
Cn1c(SCC(=O)N(Cc2ccccc2)C(C)(C)C)nc2ccccc21	1.4	50*	-38	1	-1	0.5
COc1cccc(Nc2cc(C)nc3ccccc23)c1	/	/	/	7	-8	/
CC(C)CNC(=O)c1ccccc1NC(=O)Nc1ccccc1	0.5	32	52*	3	-2	0.7
